Literature values as cited in PubChem BioAssay AID977611.
Screen size: about 3,900 compounds; about 3,900 (100%) were called active. Cut-off not given; nearly all actives show Kd up to about 4200 µM. The set was probably picked from earlier hits. Some of the results follow. Non-standard residues stand in square brackets, D forms with d. Square brackets hold non-standard residues; d marks the D form. Residues, ends and D or L forms follow the SMILES beside them. Peptide text beside a SMILES is read from it. *: point of attachment. Lys(Me3) = C[N+](C)(C)CCCC[C@H](N)C(=O)O; Orn(CH(NH2)2) = NC(N)NCCC[C@H](N)C(=O)O; For = O=C*

Assay: PubChem AID 977611
Conditions: PDB protein-ligand complexes, literature Kd

SMILES: Cc1ccc(-c2cc3c(NC[P+](O)(O)O)ncnc3s2)cc1
- Kd (protein: Farnesyl pyrophosphate synthase, human FPPS, PDB entry 4lph): 9.2 µM (active)

SMILES: Cc1ccc(-c2cc3c(NC([P+](O)(O)O)[P+](O)(O)O)ncnc3s2)cc1
- Kd (protein: Farnesyl pyrophosphate synthase, human FPPS, PDB entry 4lpg): 55.6 µM (active)

SMILES: N#Cc1c(Oc2ccc(F)c(NC(=O)Cc3cccc(C(F)(F)F)c3)c2)ccc2nc(NC(=O)C3CC3)sc12
- Kd (protein: Serine/threonine-protein kinase B-raf, PDB entry 4ksp): 0.0016 µM (active)

SMILES: O=C(c1ccccc1Nc1cccc(C(F)(F)F)c1)N(O)CC[C@@H](c1ccc(Cl)c(Cl)c1)[P+](O)(O)O
- Kd (protein: 1-DEOXY-D-XYLULOSE 5-PHOSPHATE REDUCTOISOMERASE, PDB entry 3zhz): 0.09 µM (active)

SMILES: O=C(c1ccccc1Cn1cncn1)N(O)CC[C@@H](c1ccc(Cl)c(Cl)c1)[P+](O)(O)O
- Kd (protein: 1-DEOXY-D-XYLULOSE 5-PHOSPHATE REDUCTOISOMERASE, PDB entry 3zi0): 0.04 µM (active)

SMILES: O=C(c1ccccc1)N(O)CC[C@@H](c1ccc(Cl)c(Cl)c1)[P+](O)(O)O
- Kd (protein: 1-DEOXY-D-XYLULOSE 5-PHOSPHATE REDUCTOISOMERASE, PDB entry 3zhx): 0.21 µM (active)

SMILES: CC(C)C[C@H](NC(=O)[C@H](CC(=O)O)NC(=O)CNC(=O)[C@H](CCCN=C(N)N)NC(=O)CNC(=O)[C@H](Cc1cnc[nH]1)NC=O)C(=O)NCC(=O)N[C@@H](CCCN=C(N)N)C(=O)N[C@@H](CC(C)C)C(=O)N[C@@H](CCCCN)C(=O)N[C@@H](CCCCN)C(N)=O (For-HGRGDLGRLKK-NH2)
- Kd (protein: Integrin alpha V beta 6, PDB entry 4um9): 0.0085 µM (active)

SMILES: CC(C)C[C@H](NC(=O)[C@H](Cc1cnc[nH]1)NC(=O)[C@H](CO)NC(=O)[C@H](CO)NC(=O)[C@H](Cc1cnc[nH]1)NC(=O)[C@H](C)NC(=O)[C@@H](N)CCCN=C(N)N)C(=O)N[C@@H](CCCCN(C)C)C(=O)N[C@@H](CO)C(=O)N[C@@H](CCCCN)C(=O)N[C@@H](CCCCN)C(=O)NCC(=O)N[C@@H](CCC(N)=O)C(=O)N[C@@H](CO)C(=O)N[C@H](C(=O)O)[C@@H](C)O
- Kd (protein: Tumor suppressor p53-binding protein 1, 53BP1 tandem Tudor domains, PDB entry 2mwo): 20 µM (active)

SMILES: CSCC[C@H](NC(=O)[C@H](CC(C)C)NC(=O)[C@H](CCCCN(C)C)NC(=O)[C@H](CCCCN)NC(=O)[C@H](Cc1cnc[nH]1)NC(=O)[C@H](CCCN=C(N)N)NC(=O)[C@H](CO)NC(=O)[C@@H](NC(=O)[C@@H](N)CO)[C@@H](C)O)C(=O)N[C@@H](Cc1ccccc1)C(=O)N[C@@H](CCCCN)C(=O)N[C@H](C(=O)O)[C@@H](C)O
- Kd (protein: Tumor suppressor p53-binding protein 1, 53BP1 tandem Tudor domains, PDB entry 2mwp): 0.9 µM (active)

SMILES: CC(C)C[C@H](NC(=O)[C@@H](NC(=O)[C@H](CCCC[N+](C)(C)C)NC(=O)[C@H](CCCNC(N)N)NC(=O)[C@@H](N)Cc1cnc[nH]1)C(C)C)C(=O)N[C@@H](CCCNC(N)N)C(=O)O (H-H[Orn(CH(NH2)2)][Lys(Me3)]VL[Orn(CH(NH2)2)]-OH)
- Kd (protein: Polycomb protein EED, PDB entry 3jpx): 235 µM (active)

SMILES: CC(C)C[C@H](NC(=O)[C@@H](NC(=O)[C@H](CCCC[N+](C)(C)C)NC(=O)[C@H](CCCNC(N)N)NC(=O)[C@H](Cc1cnc[nH]1)NC(=O)[C@@H](N)CCCNC(N)N)C(C)C)C(=O)N[C@H](C=O)CCCNC(N)N (H-[Orn(CH(NH2)2)]H[Orn(CH(NH2)2)][Lys(Me3)]VL[Orn(CH(NH2)2)]-aldehyde)
- Kd (protein: Polycomb protein EED residues 77-441, PDB entry 3ij1): 20 µM (active)

SMILES: CC(C)C[C@H](NC(=O)[C@@H](NC(=O)[C@@H](CCCC[N+](C)(C)C)NC(=O)[C@H](CCCNC(N)N)NC(=O)[C@H](Cc1cnc[nH]1)NC(=O)[C@@H](N)CCCNC(N)N)C(C)C)C(=O)N[C@@H](CCCNC(N)N)C(=O)O
- Kd (protein: JMJD2A-tudor, PDB entry 2qqs): 0.4 µM (active)

SMILES: CN(C)c1ccc(C(c2ccc(N(C)C)cc2)c2ccc(N(C)C)cc2)cc1
- Kd (protein: Putative regulatory protein, PDB entry 3vw1): 21.2 µM (active)

SMILES: CN(C)c1ccc(C(c2ccc(O)cc2)c2ccc(N(C)C)cc2)cc1
- Kd (protein: Immunoglobulin lambda variable domain L5(L89S), PDB entry 4k3h): 0.14 µM (active)

SMILES: Nc1ccc2[nH]c(=O)c3ccccc3c2c1
- Kd (protein: Putative ADP-ribosyltransferase Certhrax, PDB entry 4fk7): 5.8 µM (active)

SMILES: Nc1ncnc2c1ncn2[C@@H]1O[C@H](CO)[C@@H](O[P+](O)(O)OC[C@H]2O[C@@H](n3ccc(=O)[nH]c3=O)[C@H](O)[C@@H]2O)[C@H]1O
- Kd (protein: Poly(A) RNA polymerase protein cid1, PDB entry 4nku): 21.3 µM (active)

SMILES: Nc1ncnc2c1ncn2[C@@H]1O[C@H](CO[P+](O)(O)O[P+](O)(O)N[P+](O)(O)O)[C@@H](O)[C@H]1O
- Kd (protein: INOSITOL-PENTAKISPHOSPHATE 2-KINASE, PDB entry 4axd): 37 µM (active)
- Kd (protein: N-acetylhexosamine 1-phosphate kinase NahK, PDB entry 4ock): 8.3 µM (active)
- Kd (protein: N-acetylhexosamine 1-phosphate kinase NahK, PDB entry 4ocv): 8.3 µM (active)
- Kd (protein: Osmolarity sensor protein EnvZ, Histidine kinase, PDB entry 4kp4): 6.8 µM (active)

SMILES: Nc1ncnc2c1ncn2[C@@H]1O[C@H](CO[P+](O)(O)O)[C@@H](O)[C@H]1O[C@H]1O[C@H](CO[P+](O)(O)O)[C@@H](O)[C@H]1O
- Kd (protein: E3 ubiquitin-protein ligase RNF146 RNF146(RING-WWE), PDB entry 4qpl): 0.039 µM (active)

SMILES: Nc1ncnc2c1ncn2[C@@H]1O[C@H](CO[P+](O)(O)OS(O)(O)O)[C@@H](O)[C@H]1O
- Kd (protein: Adenylyl-sulfate kinase 1, chloroplastic, PDB entry 4fxp): 80.4 µM (active)

SMILES: Nc1ncnc2c1ncn2[C@@H]1O[C@H](CO[P+](O)(O)O[P+](O)(O)O[P+](O)(O)O)[C@@H](O)[C@H]1O
- Kd (protein: ADENYLATE CYCLASE TYPE 10, PDB entry 4usw): 2030 µM (active)
- Kd (protein: Chaperone protein DnaK (N432M,Q433G,S434G mutation), PDB entry 4jn4): 1.38 µM (active)
- Kd (protein: Hsp70 CHAPERONE DnaK (N432M,Q433G,S434G mutation), PDB entry 4jne): 1.38 µM (active)
- Kd (protein: Nitrogen regulatory protein P-II hmGlnK2, PDB entry 4ozn): 4 µM (active)
- Kd (protein: Protein hfq, PDB entry 3qo3): 0.125 µM (active)
- Kd (protein: Walker B/D-loop D645N, D651A double mutant rat TAP1-NBD, PDB entry 4k8o): 170 µM (active)
